Reference: the supplement of paper PMC8728848
The entries come from a sample that favours the strongest signals as a whole.

Tests used:
Assay in all cases: glycan array binding signal (z-score within array); higher = stronger binding
Details in all cases: glycan notation: IUPAC condensed, linker removed
[1] = molecular target: GalNAc(a1-3)GalNAc(b1-3)Gal(a1-4)Gal(b1-4)GlcNAc
How it was run: (§1)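 The binding signal is a Z-score computed within each array. Data were drawn from 3228 arrays in the Consortium for Functional Glycomics database, restricted to those with a known protein sequence. Scores were averaged over arrays of the same protein sequence at different concentrations or buffers, and over linkers, and negative values can be taken as non-binding.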

[2] = molecular target: GalNAc(b1-4)GlcNAc
How it was run: as §1

[3] = molecular target: GalNAc(b1-4)GlcNAc(b1-2)Man(a1-3)[GalNAc(b1-4)GlcNAc(b1-2)Man(a1-6)]Man(b1-4)GlcNAc(b1-4)GlcNAc
How it was run: as §1

[4] = molecular target: GalNAc(b1-4)GlcNAc6S
How it was run: as §1

[5] = molecular target: GlcNAc(b1-2)[GlcNAc(b1-4)]Man(a1-3)[GlcNAc(b1-4)][GlcNAc(b1-2)Man(a1-6)]Man(b1-4)GlcNAc(b1-4)GlcNAc
How it was run: as §1

[6] = molecular target: GlcNAc(b1-3)Gal(b1-4)GlcNAc(b1-6)[GlcNAc(b1-3)Gal(b1-3)]GalNAc
How it was run: as §1

[7] = molecular target: GlcNAc(b1-3)[GlcNAc(b1-6)]Gal(b1-4)GlcNAc
How it was run: as §1

[8] = molecular target: Man(a1-2)Man(a1-6)[Man(a1-3)]Man(a1-6)[Man(a1-2)Man(a1-2)Man(a1-3)]Man(b1-4)GlcNAc(b1-4)GlcNAc
How it was run: as §1

[9] = molecular target: Man(a1-3)[Man(a1-6)]Man
How it was run: as §1

[10] = molecular target: Man(a1-3)[Man(a1-6)]Man(a1-6)[Man(a1-2)Man(a1-3)]Man(b1-4)GlcNAc(b1-4)GlcNAc
How it was run: as §1

[11] = molecular target: Man(a1-3)[Man(a1-6)]Man(a1-6)[Man(a1-3)]Man(b1-4)GlcNAc(b1-4)GlcNAc
How it was run: as §1

[12] = molecular target: Neu5Ac(a2-3)Gal(b1-3)GalNAc
How it was run: as §1

[13] = molecular target: Neu5Ac(a2-3)Gal(b1-3)[Fuc(a1-4)]GlcNAc(b1-3)Gal(b1-4)[Fuc(a1-3)]GlcNAc
How it was run: as §1

[14] = molecular target: Neu5Ac(a2-3)Gal(b1-4)GlcNAc6S
How it was run: as §1

[15] = molecular target: Neu5Ac(a2-3)Gal(b1-4)[Fuc(a1-3)]GlcNAc(b1-3)Gal
How it was run: as §1

[16] = molecular target: Neu5Ac(a2-3)Gal(b1-4)[Fuc(a1-3)]GlcNAc(b1-3)GalNAc
How it was run: as §1

[17] = molecular target: Neu5Ac(a2-3)[GalNAc(b1-4)]Gal(b1-4)Glc
How it was run: as §1

[18] = molecular target: Neu5Ac(a2-6)Gal(b1-4)GlcNAc(b1-2)[Neu5Ac(a2-6)Gal(b1-4)GlcNAc(b1-6)]Man(a1-6)[Neu5Ac(a2-6)Gal(b1-4)GlcNAc(b1-2)Man(a1-3)][GlcNAc(b1-4)]Man(b1-4)GlcNAc(b1-4)GlcNAc
How it was run: as §1

[19] = molecular target: Neu5Ac(a2-6)Gal(b1-4)GlcNAc(b1-3)Gal(b1-4)GlcNAc(b1-3)Gal(b1-4)GlcNAc(b1-2)Man(a1-3)[Neu5Ac(a2-6)Gal(b1-4)GlcNAc(b1-3)Gal(b1-4)GlcNAc(b1-3)Gal(b1-4)GlcNAc(b1-2)Man(a1-6)]GalNAc
How it was run: as §1

[20] = molecular target: Neu5Ac(a2-8)Neu5Ac(a2-3)[GalNAc(b1-4)]Gal(b1-4)Glc
How it was run: as §1

B1: SP16665A-bot-344-23-344 (Bacteroides ovatus) (protein)
chain: SDNEFPDFDYQTVYFANQYGLRTIELGESEFVDNTLDNQHKMVIKAAWGGGYTNRNNVVINFKVDESLCDNLYFKDTDQPLVPMPASYYTLASDRIAIPKGQIMAGVEVQLTDDFFADEKSISENYVIPLLMTNVQGADSILQGKPVVENPVLTNAGDWSILPQNFVLYAVKYVNPWHGEYLRRGIDHATVAGTSKDIIRHEQFVENDEVVNISTKSMKDNLLTLKTKDESGKDISYTVRLSFAEDGSCTVHSGSQNVVVSGSGKFVSKGEKNSLGGKDRNAIYLDYTVNLTDNNIQLATKDTLVLRTRNVYGGKSLEVVRK
B1 was tested. Which “glycan array binding signal (z-score)” value [1] did it give?
The value was -0.21.

What about the “glycan array binding signal (z-score)” value [2] of the same binder?
The value was 1.18.

And the “glycan array binding signal (z-score)” value [3]?
The value was 1.54.

What about the “glycan array binding signal (z-score)” value [4] of the same binder?
Its value is -0.085.

What about the “glycan array binding signal (z-score)” value [5] of the same binder?
Its value is 1.11.

And the “glycan array binding signal (z-score)” value [6]?
The value was -0.227.

What about the “glycan array binding signal (z-score)” value [7] of the same binder?
The value was -0.304.

What about the “glycan array binding signal (z-score)” value [8] of the same binder?
The value was -0.087.

And the “glycan array binding signal (z-score)” value [9]?
The value was -0.441.

And the “glycan array binding signal (z-score)” value [10]?
The value was 0.003.

And the “glycan array binding signal (z-score)” value [11]?
Its value is -0.618.

What about the “glycan array binding signal (z-score)” value [12] of the same binder?
Its value is 1.94.

What about the “glycan array binding signal (z-score)” value [13] of the same binder?
Its value is 0.438.

And the “glycan array binding signal (z-score)” value [14]?
Its value is -0.405.

What about the “glycan array binding signal (z-score)” value [15] of the same binder?
Its value is -0.135.

And the “glycan array binding signal (z-score)” value [16]?
Its value is 1.76.

What about the “glycan array binding signal (z-score)” value [17] of the same binder?
The value was -0.539.

And the “glycan array binding signal (z-score)” value [18]?
The value was -0.263.

And the “glycan array binding signal (z-score)” value [19]?
The value was -0.157.

What about the “glycan array binding signal (z-score)” value [20] of the same binder?
Its value is -0.466.
